In PubChem BioAssay (NCATS):
Where “and” joins values, the source holds several entries; their conditions need not be identical. Equal entries are not always repeated. Inconclusive results are not listed. Some compounds were tested as several samples or in several runs, with calls that do not always agree. Calls of active or inactive are those of the source. The call rests on the fitted dose curve; in most records, active means well fitted inhibition curve with a large enough effect; inconclusive means small, poorly fitted or top-dose-only effect; inactive means flat fitted curve, though single readings scatter.

test system: MCC-26; experiment: qHTS assay to identify novel small-molecules to repurpose for Merkel cell carcinoma treatment (AID 1296009); conditions: MCC and control cell lines, CellTiter-Glo viability, 72 h; series mostly up to 46 µM; activity change, negative = cytotoxicity: at the top concentration; further: nearly all actives have a fitted effect of over 60% in size
From the text: MCC is a rare and aggressive neuroendocrine skin cancer with limited treatment options. Approximately 80% of MCCs have the Merkel cell polyomavirus (MCPyV) DNA integrated into the host genome (virus-positive: VP-MCC) and viral oncogenes drive oncogenesis. The remaining MCCs are virus-negative (VN-MCC) and are caused by UV mutagenesis. To identify novel treatments for VP-MCC and/or VN-MCC we screened three VP-MCC cell lines (WAGA, MKL-1, MKL-2), three VN-MCC cell lines (MCC-13, MCC-26, UISO), and four immortalized, non-transformed control cell lines (HaCaT, HEK293T, CRL7250, NIH-3T3) against ~2,400 compounds in the NCGC Pharmaceutical Collection (NPC) and ~1,900 compounds in the Mechanism Interrogation PlatE (MiPE). Using cell viability as a readout (CellTiter-Glo assay) we found both overlapping and distinct drugs that can be repurposed for the treatment of VP-MCC and VN-MCC.
A high-throughput screen was conducted in 1536-well white flat bottom plates (Corning) on a Kalypsys robotic system. Cell lines WAGA, MKL-1, MKL-2, MCC-13, MCC-26, UISO, HaCaT, HEK293T, CRL7250, and NIH-3T3 were screened against 2 small molecule annotated drug libraries NPC and MIPE in dose response (8 and 11 pt. respectively) measuring cell viability after 72 hours of incubation. […] A 1,536 pintool (Kalypsys) was used to transfer 23 nL of compound in DMSO to the 1,536-well assay plates. After 72 hr incubation at 37 degree celsius, 2.5 uL of CellTiter-Glo (Promega) was dispensed into each well using a BiorapTR. Plates were incubated at room temperature for 10 min, transferred to a ViewLux (PerkinElmer) and the luminescence was recorded using an exposure time of 2 seconds. Relative luminescence units (RLUs) were normalized to in-plate controls (no cells as a positive (cytotoxicity) control, DMSO as negative control) and the normalized data was processed using NCATS in-house software.
On the % scale 0 is the no-effect control and ±100 the full control effect; potency means the concentration at half of the fitted maximal effect.

Row | SMILES | activity change, negative = cytotoxicity | Potency
1 | O=P(O)(O)C(O)(Cn1ccnc1)P(=O)(O)O | 3.44% [at 16.1 µM] (inactive) | 
2 | Cc1ccc(Nc2nccc(N(C)c3ccc4c(C)n(C)nc4c3)n2)cc1S(N)(=O)=O |  | inactive
3 | Oc1ccc(-c2nc(-c3ccc(F)cc3)c(-c3ccncc3)[nH]2)cc1 | 1.42% (inactive) | 
4 | Cc1cc(O)c2c(c1)C(=O)c1cc(O)cc(O)c1C2=O | -3.71% (inactive) | 
5 | CCCc1cc(=O)[nH]c(=S)[nH]1 |  | inactive
6 | Cc1c(OCC(F)(F)F)ccnc1CS(=O)c1nc2ccccc2[nH]1 (stereo not given) |  | inactive
7 | O=c1oc2cc(O)ccc2s1 | 3.22% (inactive) | 
8 | COC1=C(OC)C(=O)C(CCCCCCCCCCO)=C(C)C1=O |  | inactive
9 | CC1=C(C(=O)O)N2C(=O)[C@@H](NC(=O)[C@H](N)C3=CCC=CC3)[C@H]2SC1 |  | inactive
10 | CCOC(=O)C1=C[C@@H](OC(CC)CC)[C@H](NC(C)=O)[C@@H](N)C1 | 3.2% (inactive) | 
11 | COC(=O)C1=C(C)NC(C)=C(C(=O)OCCCN2CCC(c3ccccc3)(c3ccccc3)CC2)C1c1cccc([N+](=O)[O-])c1 (stereo not given) |  | inactive and 23.7 µM (active)
12 | Clc1ccc(C(Cn2ccnc2)OCc2ccc(Sc3ccccc3)cc2)c(Cl)c1 (stereo not given) |  | inactive
13 | CC(C)(S)[C@@H](N)C(=O)O | -4.52% (inactive) | 
14 | Nc1nc(N)c(N=O)c(OCC2CCCCC2)n1 | -7.14% (inactive) | 
15 | CC1(C)C(=O)N(CCN2CCC(C(=O)c3ccc(F)cc3)CC2)c2ccccc21 | -3.48% (inactive) | 
16 | S=c1nc[nH]c2nc[nH]c12 | -22.8% (inactive) | 
17 | C=CCc1cc(OC)c(O)c(C(=O)NCCO)c1 |  | inactive
18 | O=C(O)c1cn(-c2ccc(F)cc2)c2cc(N3CCNCC3)c(F)cc2c1=O |  | inactive
19 | CCOC(=O)c1c(C)n(C)c2ccc(O)cc12 |  | inactive
20 | CCCCCCCCCCCCCCCCCCCCCCO | 0.531% (inactive) | 

Row | SMILES | activity change, negative = cytotoxicity | Potency
21 | CC1=C(C)C(=O)C(C(CCCCCC(=O)O)c2ccccc2)=C(C)C1=O (stereo not given) |  | inactive
22 | CCc1nc(N)nc(N)c1-c1ccc(Cl)cc1 |  | inactive
23 | c1cnc2cc3c(cc2n1)C1CNCC3C1 | -0.754% (inactive) | 
24 | NC(=NCc1ccccc1)NC(=O)c1nc(Cl)c(N)nc1N | -1.78% (inactive) | 
25 | O=C(O)c1cccnc1Nc1cccc(C(F)(F)F)c1 |  | inactive
26 | CC(=O)Nc1ccc(O)cc1 |  | inactive
27 | CC(=O)O[C@H]1C(=O)[C@@]2(C)C([C@H](OC(=O)c3ccccc3)[C@]3(O)C[C@H](OC(=O)[C@H](O)[C@@H](NC(=O)c4ccccc4)c4ccccc4)C(C)=C1C3(C)C)[C@]1(OC(C)=O)CO[C@@H]1C[C@@H]2O (stereo not given in full) |  | 0.0037 µM (active)
28 | Cc1c(C(=O)NN2CCCCC2)nn(-c2ccc(Cl)cc2Cl)c1-c1ccc(Cl)cc1 |  | inactive
29 | O=c1cc(N2CCOCC2)oc2c(-c3ccccc3)cccc12 | -6.72% (inactive) | 
30 | CN(c1nccc(=O)[nH]1)C1CCN(c2nc3ccccc3n2Cc2ccc(F)cc2)CC1 |  | inactive
31 | CCCCC(CC)COC(=O)C(C#N)=C(c1ccccc1)c1ccccc1 (stereo not given) |  | inactive
32 | O=Nc1c(-c2c(O)[nH]c3cc(Br)ccc23)[nH]c2ccccc12 |  | 16.6 µM (active)
33 | Cc1cc(=O)oc2cc(O)ccc12 |  | inactive
34 | OC(CN1CCN(c2cccc(Cl)c2)CC1)C(c1ccccc1)c1ccccc1 (stereo not given) | -2.75% (inactive) | 
35 | O=C1NC(=O)C(c2ccccc2[N+](=O)[O-])=C1Nc1ccc(O)c(Cl)c1 | 6.47% (inactive) | 
36 | O=C(CCc1ccc(O)cc1)c1c(O)cc(O)cc1O | -13.6% (inactive) | 
37 | CCCS(=O)c1ccc2nc(NC(=O)OC)[nH]c2c1 (stereo not given) | -6.63% (inactive) | 
38 | CCOC(=O)C1=C(O)C(=O)N(Cc2ccccc2)C1 | -3.25% (inactive) | 
39 | O=c1ccc2ccc(O)c(O)c2o1 | -0.915% (inactive) | 
40 | CN(C)c1ccc2nc3ccc(=[N+](C)C)cc-3sc2c1 |  | 21.1 µM (active)
